This passage reports outcome and AC50 results from PubChem BioAssay (EPA / NIEHS).

Inconclusive results are not listed. Calls of active or inactive are those of the source. The calls were made as follows: active = hit-call score of the fitted dose curve at least 0.9, where 1 is the maximum; inconclusive = response in the unintended direction; inactive = score below 0.9.

Ratio of Nucleoli Translocation and Cytoplasm, AR (gene 367), sequence (P10275 whole entry, looked up, the tested form may be a part): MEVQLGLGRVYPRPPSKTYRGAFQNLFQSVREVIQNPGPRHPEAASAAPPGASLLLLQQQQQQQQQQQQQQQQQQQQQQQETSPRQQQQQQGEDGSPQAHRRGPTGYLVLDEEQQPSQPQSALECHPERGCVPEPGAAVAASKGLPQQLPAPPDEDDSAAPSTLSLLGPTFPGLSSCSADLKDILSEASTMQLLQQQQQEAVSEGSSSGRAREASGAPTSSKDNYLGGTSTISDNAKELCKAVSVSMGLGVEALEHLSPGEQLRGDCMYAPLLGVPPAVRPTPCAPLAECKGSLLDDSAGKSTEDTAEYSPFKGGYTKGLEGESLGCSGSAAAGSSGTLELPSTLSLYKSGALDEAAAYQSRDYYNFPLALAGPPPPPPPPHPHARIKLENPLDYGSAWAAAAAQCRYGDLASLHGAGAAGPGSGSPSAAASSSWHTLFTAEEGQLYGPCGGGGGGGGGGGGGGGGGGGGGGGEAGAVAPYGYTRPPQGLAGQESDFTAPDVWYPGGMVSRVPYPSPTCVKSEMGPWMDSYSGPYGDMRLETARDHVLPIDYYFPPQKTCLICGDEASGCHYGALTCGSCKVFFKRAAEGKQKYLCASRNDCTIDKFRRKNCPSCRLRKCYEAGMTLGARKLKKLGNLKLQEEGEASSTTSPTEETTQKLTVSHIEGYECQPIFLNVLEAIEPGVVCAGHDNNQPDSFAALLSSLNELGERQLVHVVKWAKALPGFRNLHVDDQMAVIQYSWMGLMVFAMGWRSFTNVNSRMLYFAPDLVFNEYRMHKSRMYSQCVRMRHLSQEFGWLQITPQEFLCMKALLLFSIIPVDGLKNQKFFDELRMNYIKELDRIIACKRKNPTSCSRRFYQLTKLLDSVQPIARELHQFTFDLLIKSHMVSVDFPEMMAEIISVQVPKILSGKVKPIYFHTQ

The target in the test is Ratio of Nucleoli Translocation and Cytoplasm, AR (gene 367) (UniProt P10275). Description: UPITT_HCI_U2OS_AR_TIF2_Nucleoli_Cytoplasm_Ratio_Antagonist: University of Pittsburgh U2OS Androgen Receptor-Transcriptional Intermediary Factor 2 (AR-TIF2) Antagonism High Content Imaging Assay for Ratio of Nucleoli Translocation and Cytoplasm (AID 2283999).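 Also: antagonists lower the DHT-driven ratio of nucleolar to cytoplasmic red signal.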 The source says:
UPITT_AR_TIF2_PPIB is a cell-based, high-content imaging assay that uses U2OS, a human osteosarcoma cell line, expressing a human androgen receptor fused to red fluorescent protein and the coactivator TIF2 fused to green fluorescent protein. UPITT_HCI_U2OS_AR_TIF2_Nucleoli_Cytoplasm_Ratio_Antagonist is one of four assay components measured from the UPITT_AR_TIF2_PPIB assay. It is designed to make measurements of the ratio of red fluorescence localized in the nucleolar region of the cell nucleus to red fluorescence localized in the cytoplasm as detected with high-content fluorescent imaging.Data from the assay component UPITT_HCI_U2OS_AR_TIF2_Nucleoli_Cytoplasm_Ratio_Antagonist was analyzed into 1 assay endpoint. This assay endpoint, UPITT_HCI_U2OS_AR_TIF2_Nucleoli_Cytoplasm_Ratio_Antagonist, was analyzed in the positive analysis fitting direction relative to DHT as the baseline of activity. Using a type of binding reporter, measures of receptor for loss-of-signal activity can be used to understand the binding at the pathway-level as it relates to the gene AR.
Daughter plates containing 2 uL of 10 mM compounds in DMSO were prepared and replicated from the 384-well Library of Pharmacologically Active Compounds (LOPAC) master plates using the Bravo outfitted with a 384-well transfer head. Aluminum adhesive plate seals were applied with an Abgene Seal-IT 100 (Rochester, NY) plate sealer, and the plates were stored at -20 C in a Matrical MatriMinistore (Spokane, WA) automated compound storage and retrieval system. For screening, LOPAC daughter plates were withdrawn from -20C storage, thawed to ambient temperature, centrifuged 1-2 min at 50 g, and the plate seals were removed before the transfer of 98 uL of serum-free tissue culture medium (SFM) into wells using the BioTek Microflo liquid handler (BioTek, Winooski, VT) to generate a 200 uM intermediate stock concentration of library compounds (2.0% DMSO). The diluted compounds were mixed by repeated aspiration and dispensation using a 384-well P30 dispensing head on the Evolution P3 (EP3) liquid handling platform (PerkinElmer, Waltham, MA) and then 5 uL of diluted compounds was transferred to the wells of assay plates. In the LOPAC screen, compounds were individually tested at a final concentration of 20 uM (0.2% DMSO). After the diluted compounds had been transferred from the daughter plates to the primary HCS assay plates, aluminum adhesive plate seals were applied and the diluted daughter plates were stored frozen at -20C. To confirm active compounds identified in the primary screen, we withdrew the LOPAC daughter plates containing the 200 uM intermediate concentration of library compounds (2.0% DMSO) from -20C storage, thawed them to ambient temperature, centrifuged them for 1-2 min at 50 g, and removed the plate seals. A work list was generated to direct the Multiprobe Janus liquid handling platform (PerkinElmer) to cherry pick 75 uL from the wells of the diluted daughter plates that were flagged active in the primary screen and to reformat these into a 384-well plate hit confirmation daughter plate. Five microliters of primary HCS active compounds was then transferred into triplicate wells of assay plates using a 384-well P30 dispensing head on the Evolution P3 (EP3) liquid handling platform (PerkinElmer). […] Daughter plates containing 2 uL of the serially diluted compounds in DMSO were prepared and replicated from the 384-well serial dilution master plates using the Bravo outfitted with a 384-well transfer head. Aluminum adhesive plate seals were applied and plates were stored at -20C. For testing in the bioassays, daughter plates were withdrawn from -20C storage, thawed to ambient temperature, centrifuged for 1-2 min at 50 g, and the plate seals were removed before the transfer of 38 uL of SFM into wells using the BioTek Microflo liquid handler (BioTek) to generate an intermediate stock concentration of library compounds ranging from 1.95 to 500 uM (5.0% DMSO). […]
With `CC1(C)C(=O)N(Br)C(=O)N1Br`, the outcome was inactive.

With `CN(C)c1ccc(N=NS(=O)(=O)O)cc1`, the result was inactive.

With `CCOc1cccc(-n2cc(C(=O)N3CCN(c4cc(C(=O)O)c5ccccc5c4)CC3)nc2-c2ccc(C)cc2)c1`, the result was inactive.

The term AC50 denotes the concentration giving half of the maximal activity seen. On to `Oc1ccc2c(c1)-c1ccccc1C2`, for which the AC50 is 7.43 µM (active).

As to `CNS(=O)(=O)c1cc(C(=O)N2CCC(CCN3C4CCC3CC(n3c(C)nc5ccccc53)C4)(c3cccc(F)c3)CC2)c(Cl)cc1F` (stereo not drawn), the result was inactive.

Take `CCCCCCc1ccc(O)cc1O`: the result was inactive.

In the case of `O=C(O)c1cccc(N(Cc2cccnc2)c2ccc(OC(F)F)c(OC(F)F)c2)c1`, the outcome was inactive.

On to `O=C(CCCCCCCCc1cccnc1)N1CCC(C=C(c2ccccc2)c2ccccc2)CC1`, for which the outcome was inactive.

`CCCN(C1CCN(C(=O)C2CCNCC2)CC1)[C@@H]1CCc2ccc(OC)cc2C1`: the outcome was inactive.

Turning to `CC(C)=CCCC(C)CCO` (stereo not drawn), the outcome was inactive.

`Cc1ccc(N)cc1O`: the outcome was inactive.

With `Fc1ccccc1[C@@H](F)COC1CCC(Nc2ncnc3[nH]ncc23)CC1` (stereo partly drawn), the outcome was inactive.

`CCNc1ccccc1`: the outcome was inactive.
